From PubChem BioAssay (Tox21) come the findings set out here.

Unmarked numbers belong to inactive results. Results filed as inconclusive are left out. The source made the active and inactive calls. Unless noted, calls follow the shape of the full dose curve.

Test [1] can be described thus: Nuclear factor erythroid 2-related factor 2/antioxidant responsive element (Nrf2/ARE) small molecule agonists: qHTS cell viability counter screen in human keratinocytes (AID 1919968; active = well fitted curve in the direction sought with a large enough effect in the repeat runs; an effect the other way counts as inactive or inconclusive; also: nearly all actives have a fitted effect of over 55% in size; also: potency is read from the fitted curve at half-maximal effect). Put shortly: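 HaCaT ARE reporter line, 1,500 cells/well; 5 h settle, 37 C/5% CO2; cpd in DMSO pinned; 23 h exposure; CellTiter-Fluor, 1 h; fluorescence.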
Test [2] in a line: Nuclear factor erythroid 2-related factor 2/antioxidant responsive element (Nrf2/ARE) small molecule agonists: luciferase reporter gene qHTS assay in human keratinocytes (AID 1919969). Also: nearly all actives have a fitted effect of over 35% in size.
Test [3] concerns the target KiSS-1 receptor (Homo sapiens) (UniProt Q969F8). The test is described as follows: Human kisspeptin (KISS1R) small molecule agonists, calcium flux assay in KISS1R-HEK293 cells (AID 1920064; active = well fitted curve in the direction sought with a large enough effect in the repeat runs; an effect the other way counts as inactive or inconclusive). Put shortly: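 Stable human KISS1R HEK293 line; 18 h plating, 37 C/5% CO2; calcium dye 1 h 37 C; compound pin transfer; kinetic fluorescence Ex/Em 480/540, 3 min.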
(Calcium flux is commonly read through the fluorescence of an indicator in the cells.)

Test [4] in a line: G protein-coupled receptor (GPCR) small molecule agonists, calcium flux assay: HEK293 wild type cell line counter screen (AID 1920065). The procedure, abridged:
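Kinetic fluorescence at Ex/Em 480/540, recorded every second over 3 min, served as the read-out after compound addition. Each compound was tested at 15 concentrations in triplicate on cells pre-loaded with calcium dye for 1 h.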

The nature of test [5]: p53 small molecule agonists, cell-based qHTS assay with human liver microsomes: qHTS cell viability counter screen (AID 1963579). Also: nearly all actives have a fitted effect of over 45% in size. Put shortly: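 Metabolically activated exposure: compounds, human liver microsomes and NADPH (0.5 mg/mL final apiece) were added to p53RE-bla cells seeded 5 h earlier, left 16 h at 37 C, and then assessed for viability by CellTiter-Glo luminescence.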

A short description of test [6]: p53 small molecule agonists, cell-based qHTS assay: qHTS cell viability counter screen (AID 1963581). Also: nearly all actives have a fitted effect of over 45% in size. Put shortly: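 HCT-116 p53RE-bla cells, 4,000/well, plated 5 h before compound pin transfer; 16 h at 37 C; bla substrate 2 h RT; then CellTiter-Glo, 30 min RT, luminescence.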
In general terms: In qHTS, concentration-response curves come from the screen itself.

The target of test [7] is 5-hydroxytryptamine receptor 2A (Homo sapiens) (UniProt P28223). The test is described as follows: 5-hydroxytryptamine receptor 2A (HTR2A) small molecule antagonists, cell-based qHTS assay (AID 1963586). Also: nearly all actives have a fitted effect of over 45% in size. The procedure, abridged: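 Antagonist-mode intracellular calcium assay: DOI (4 nM) added after 5 min compound pre-incubation at room temperature to dye-loaded HTR2A-CHO cells. Fluorescence followed for 3 min, sampled every second.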
Sequence of 5-hydroxytryptamine receptor 2A (Homo sapiens) (P28223 whole entry, looked up): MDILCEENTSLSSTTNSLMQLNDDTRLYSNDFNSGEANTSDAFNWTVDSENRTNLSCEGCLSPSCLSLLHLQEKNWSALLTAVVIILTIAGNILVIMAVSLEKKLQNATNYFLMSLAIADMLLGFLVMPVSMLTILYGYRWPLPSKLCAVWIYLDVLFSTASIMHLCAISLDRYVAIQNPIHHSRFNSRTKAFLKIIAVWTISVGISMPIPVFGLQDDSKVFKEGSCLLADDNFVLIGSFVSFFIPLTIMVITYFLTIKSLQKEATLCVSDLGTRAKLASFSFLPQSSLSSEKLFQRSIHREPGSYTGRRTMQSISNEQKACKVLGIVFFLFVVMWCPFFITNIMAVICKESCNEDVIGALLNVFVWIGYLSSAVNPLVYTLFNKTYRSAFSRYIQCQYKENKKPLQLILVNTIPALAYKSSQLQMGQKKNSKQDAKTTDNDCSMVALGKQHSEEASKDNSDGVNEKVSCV

For test [8] the target is unchanged. The test is described as follows: 5-hydroxytryptamine receptor 2A (HTR2A) small molecule agonists, cell-based qHTS assay (AID 1963587). Also: nearly all actives have a fitted effect of over 30% in size. Also: potency is read from the fitted curve at half-maximal effect. Put shortly: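 CHO cells stably expressing human HTR2A, plated 18 h, loaded with calcium dye 1 h at 37 C. Agonist mode: compounds added and intracellular calcium fluorescence recorded kinetically for 2 min at 1 sec intervals.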

Test [9] addresses Muscarinic acetylcholine receptor M1 (Homo sapiens) (UniProt P11229). The test is described as follows: Cholinergic receptor muscarinic 1 (CHRM1) small molecule antagonists, cell-based qHTS assay (AID 1963588). Also: nearly all actives have a fitted effect of over 40% in size. The procedure, abridged: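 CHRM1-CHO calcium-flux assay, antagonist mode. Cells were seeded 18 h, dye-loaded 1 h at 37 C and given compound for 5 min at RT, then acetylcholine was added at 50nM. FDSS fluorescence was read 3 min; 15 concentrations, three runs.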

Test [10] shares this target. The test is described as follows: Cholinergic receptor muscarinic 1 (CHRM1) small molecule agonists, cell-based qHTS assay (AID 1963589). Also: nearly all actives have a fitted effect of over 35% in size. The procedure, abridged:
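Human M1 in stable CHO line; 18 h plating, 1 h dye load 37 C; cpd added (agonist mode); Ca2+ fluorescence kinetic read, 1 s intervals; 15 conc, 3 runs.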

Test [11] can be described thus: cAMP Responsive Elements (CRE) small molecule agonists, cell-based qHTS assay (AID 1963590). The procedure, abridged: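 HEK 293T CRE-bla, 2,000 cells/well, 18 h preincubation 37 C/5% CO2; cpds (DMSO) pinned, 3 h; LiveBLAzer B/G FRET substrate, 2 h RT.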
Test [12] can be described thus: cAMP Responsive Elements (CRE) small molecule antagonists, cell-based qHTS assay (AID 1963591; active = well fitted inhibition curve with a large enough effect in the signal ratio in the repeat runs, not every such curve was filed as active; the % refers to the signal ratio). The procedure, abridged: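 Beta-lactamase reporter read by FRET substrate (LiveBLAzer B/G) after 2 h at room temperature. CRE-bla HEK293T cells had received compound plus 0.25 uM (final) NKH477 for 3 h at 37 °C.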
Test [13] concerns the target Beta-2 adrenergic receptor (Homo sapiens) (UniProt P07550). The test is described as follows: Adrenergic beta2 receptor (ADRB2) small molecule antagonists, cell-based qHTS assay (AID 1963592). Also: series mostly up to about 92 µM; nearly all actives have a fitted effect of over 50% in size. Put shortly:
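Cells (CHO, stable ADRB2 overexpression) incubated 18-20hr at 37C; compounds added from DMSO; agonist mix (1nM isoproterenol, 100uM IBMX, 25uM Ro-20-1724) added; 0.5hr RT; d2-cAMP and anti-cAMP-cryptate added; 1hr RT; 665/615 nm read.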

The target of test [14] is D(2) dopamine receptor (Homo sapiens) (UniProt P14416). The test is described as follows: Dopamine D2 receptor (DRD2) small molecule antagonists, cell-based qHTS assay (AID 1963595; active = well fitted inhibition curve with a large enough effect in the signal ratio in the repeat runs, with a control signal flat; the % refers to the signal ratio; also: potency is read from the fitted curve at half-maximal effect). The procedure, abridged:
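HEK293 cells stably expressing DRD2, preincubated with 0.1 mM Ro20-1724 and compounds 10 min, were stimulated with 200 nM NKH477 plus 12 nM quinpirole for 30 min at room temperature; cAMP measured by HTRF (665/620 nm).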

Test [15] in a line: p53 small molecule agonists, cell-based qHTS assay (AID 1963582; active = well fitted activation curve with a large enough effect in the signal ratio in the repeat runs, not every such curve was filed as active; the % refers to the signal ratio). The procedure, abridged: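 Reporter line: p53RE-bla. Pre-incubation 5 h, 37 C, 5% CO2; compound (DMSO, pin tool) 16 h, 37 C; B/G FRET substrate 2 h RT; fluorescence intensity read.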
The target in test [16] is D(2) dopamine receptor (Homo sapiens) (UniProt P14416). The test is described as follows: Dopamine D2 receptor (DRD2) small molecule agonists, cell-based qHTS assay (AID 1963594). Also: nearly all actives have a fitted effect of over 35% in size. The procedure, abridged:
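HEK293 cells stably expressing human DRD2, pre-treated with PDE inhibitor Ro20-1724 (0.1 mM final) and compound 10 min at room temperature, then stimulated with NKH477 (200nM […]) for 30 min. cAMP read by HTRF (665/620 nm).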

Test [17] in a line: p53 small molecule agonists, cell-based qHTS assay with rat liver microsomes: qHTS cell viability counter screen (AID 1963580). Also: nearly all actives have a fitted effect of over 45% in size. The procedure, abridged:
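Viability is assessed in parallel with the p53 reporter read: HCT-116 p53RE-bla cells receive compounds plus rat microsomes and NADPH (0.5 mg/mL final apiece), incubate 16 h at 37 C, and then CellTiter-Glo luminescence is recorded.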

Test [18] in a line: p53 small molecule agonists, cell-based qHTS assay with human liver microsomes (AID 1963577).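 Also: p53 response element beta-lactamase reporter cells with liver microsomes plus NADPH.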 Put shortly:
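In this qHTS, p53 response-element beta-lactamase cells receive test compound together with a microsome/NADPH activating system (0.5 mg/mL final each) and are incubated 16 h at 37 C before LiveBLAzer fluorescence detection.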

A short description of test [19]: p53 small molecule agonists, cell-based qHTS assay with rat liver microsomes (AID 1963578). Put shortly:
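Agonist mode in p53RE-bla reporter cells, with compounds co-incubated 16 h at 37 C alongside 0.5 mg/mL rat liver microsomes and 0.5 mg/mL NADPH (final), followed by a 2 h LiveBLAzer detection step.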
% is scaled to controls: 0 for no effect and ±100 for the full control effect.

Sequence of KiSS-1 receptor (Homo sapiens) (Q969F8 whole entry, looked up): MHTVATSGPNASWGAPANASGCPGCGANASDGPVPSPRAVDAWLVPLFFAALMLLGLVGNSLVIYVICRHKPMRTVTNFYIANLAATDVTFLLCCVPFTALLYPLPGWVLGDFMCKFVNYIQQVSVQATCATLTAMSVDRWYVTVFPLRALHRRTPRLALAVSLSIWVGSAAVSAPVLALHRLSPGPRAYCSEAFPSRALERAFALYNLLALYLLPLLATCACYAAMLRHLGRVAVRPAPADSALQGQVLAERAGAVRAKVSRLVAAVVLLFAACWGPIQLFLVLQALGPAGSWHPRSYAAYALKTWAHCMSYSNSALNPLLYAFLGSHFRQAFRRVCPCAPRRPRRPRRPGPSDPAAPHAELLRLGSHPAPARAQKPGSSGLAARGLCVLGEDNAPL
Sequence of Beta-2 adrenergic receptor (Homo sapiens) (P07550 whole entry, looked up): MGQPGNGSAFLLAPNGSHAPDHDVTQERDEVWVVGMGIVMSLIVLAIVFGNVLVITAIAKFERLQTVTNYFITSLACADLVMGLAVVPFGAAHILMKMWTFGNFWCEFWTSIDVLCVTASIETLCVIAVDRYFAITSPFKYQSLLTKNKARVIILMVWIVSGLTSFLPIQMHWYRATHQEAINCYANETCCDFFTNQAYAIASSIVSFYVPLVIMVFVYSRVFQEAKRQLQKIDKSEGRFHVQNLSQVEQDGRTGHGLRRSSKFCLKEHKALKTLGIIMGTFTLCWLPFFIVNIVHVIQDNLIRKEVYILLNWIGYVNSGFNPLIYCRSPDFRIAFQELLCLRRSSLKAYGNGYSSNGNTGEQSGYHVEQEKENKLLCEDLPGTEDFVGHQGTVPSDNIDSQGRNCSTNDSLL
Sequence of Muscarinic acetylcholine receptor M1 (Homo sapiens) (P11229 whole entry, looked up): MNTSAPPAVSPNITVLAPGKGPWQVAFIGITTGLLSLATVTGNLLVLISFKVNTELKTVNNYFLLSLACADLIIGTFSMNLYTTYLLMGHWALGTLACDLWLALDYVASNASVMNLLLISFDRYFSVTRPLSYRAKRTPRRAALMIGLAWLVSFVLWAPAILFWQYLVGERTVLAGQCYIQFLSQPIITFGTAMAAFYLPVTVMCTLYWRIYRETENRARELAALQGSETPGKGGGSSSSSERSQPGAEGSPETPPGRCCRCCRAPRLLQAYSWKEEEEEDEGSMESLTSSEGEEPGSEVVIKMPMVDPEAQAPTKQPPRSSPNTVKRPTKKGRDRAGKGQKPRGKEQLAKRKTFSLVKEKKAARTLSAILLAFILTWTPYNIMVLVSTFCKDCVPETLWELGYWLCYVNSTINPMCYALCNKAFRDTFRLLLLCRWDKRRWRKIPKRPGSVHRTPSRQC
Sequence of D(2) dopamine receptor (Homo sapiens) (P14416 whole entry, looked up): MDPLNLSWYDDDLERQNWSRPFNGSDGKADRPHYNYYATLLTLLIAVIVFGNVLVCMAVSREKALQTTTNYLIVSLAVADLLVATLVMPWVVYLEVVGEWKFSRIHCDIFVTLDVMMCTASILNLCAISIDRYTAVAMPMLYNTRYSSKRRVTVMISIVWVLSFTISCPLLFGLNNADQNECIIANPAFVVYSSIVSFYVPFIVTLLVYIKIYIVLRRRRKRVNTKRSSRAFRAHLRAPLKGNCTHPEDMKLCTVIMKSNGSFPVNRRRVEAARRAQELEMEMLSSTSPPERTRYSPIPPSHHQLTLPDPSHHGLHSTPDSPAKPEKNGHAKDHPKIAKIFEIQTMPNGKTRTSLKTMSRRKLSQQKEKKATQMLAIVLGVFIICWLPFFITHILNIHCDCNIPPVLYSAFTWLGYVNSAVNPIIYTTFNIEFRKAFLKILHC

As to `CC(C)(C)c1cc(CCC(=O)OCC(COC(=O)CCc2cc(C(C)(C)C)c(O)c(C(C)(C)C)c2)(COC(=O)CCc2cc(C(C)(C)C)c(O)c(C(C)(C)C)c2)COC(=O)CCc2cc(C(C)(C)C)c(O)c(C(C)(C)C)c2)cc(C(C)(C)C)c1O`, the Potency result in test [1], in test [2], in [3], in test [4], in test [5] and in test [6] was “inactive” in each case. Besides, the Potency entry in [7], in test [8], in test [9], in test [10], in test [11] and in test [12] was “inactive” throughout. Besides, the Potency result in [13] and in [14] was “inactive” in each case.

On to `c1cc2ccc3ccc4ccc5cccc6c(c1)c2c3c4c56`, for which the values for the activity change, negative = cytotoxicity in [1] and in test [6] were 3.98% [at 3.27 µM] and 2.26% [at 2.33 µM], respectively. Also, the activity, positive = activation in test [2] is 4.07% [at 3.27 µM]. Also, the activation in test [3] was 0.0535% [at 2.72 µM]; in test [4] it was -0.291% [at 2.04 µM]; in [15], 5.49% [at 2.33 µM]; in test [8], 13.2% [at 2.65 µM]; in [10] it was 0.275% [at 2.72 µM]; in test [11] it was 6.38% [at 3.27 µM]. Further, the activation in test [16] was -0.0755% [at 3.27 µM]. Moreover, the activity, negative = inhibition is 1.93% [at 2.12 µM] in test [7] and 5.84% [at 2.17 µM] in test [9]. In addition, the activity change, negative = inhibition in test [12] is 7.84% [at 3.27 µM]; in [13] it was 4.76% [at 3.27 µM]; in test [14], -0.594% [at 3.28 µM].

As to `CC(C)(C)c1cc(/C=C2\SC(=N)NC2=O)cc(C(C)(C)C)c1O`, in test [1], the Potency is 30.6 µM (active). In addition, the Potency result in test [2], in test [3], in test [4], in test [5], in test [17] and in [8] was “inactive” each time. For the same compound, the Potency result in test [9] and in test [14] was “inactive” each time.

As for `C[C@@H](NCCCc1cccc(C(F)(F)F)c1)c1cccc2ccccc12`, the figures for the Potency in test [1] and in [8] were 29.8 µM (active) and 23.9 µM (active), respectively. Further, the Potency entry in test [2], in test [4], in test [18], in [19], in test [5] and in [15] was “inactive” each time. The Potency entry in test [9] and in test [16] was “inactive” throughout.

On to `COC(=O)C(C)=O`, for which the Potency result in test [1], in test [2], in test [3], in [4], in test [5] and in [17] was “inactive” in each case. For the same compound, the Potency result in [6], in test [7], in [8], in test [10], in test [11] and in test [12] was “inactive” throughout. Also, the Potency result in [16] and in test [14] was “inactive” each time.

As to `CN1CCC(=C2c3ccccc3Sc3ccccc32)CC1`, the Potency result in [1], in test [2], in [3], in [4], in [17] and in test [6] was “inactive” each time. Further, the Potency entry in test [8], in [11], in [12] and in test [16] was “inactive” each time. Also, in test [14], the Potency was 0.75 µM (active).

Turning to `CC[N+](C)(CC)CCOC(=O)C1c2ccccc2Oc2ccccc21`, the Potency result in test [1], in test [2], in test [3], in test [4], in test [5] and in [17] was “inactive” throughout. The Potency result in test [6], in test [7], in test [8], in test [10], in test [11] and in test [12] was “inactive” each time. Moreover, the Potency entry in test [13], in [16] and in test [14] was “inactive” each time.

As to `CCCCOCCOC(=O)COc1nc(Cl)c(Cl)cc1Cl`, the Potency entry in [1], in [2], in test [4], in [18], in test [19] and in [5] was “inactive” throughout. In addition, the Potency result in test [17], in [15], in test [11], in test [12] and in test [13] was “inactive” each time.
